Laboratory results taken from publication PMC4552634, “A New Set of Chemical Starting Points with Plasmodium falciparum Transmission-Blocking Potential for Antimalarial Drug Discovery” (PLoS ONE, 2015).
Hit rate of the full screen: of about 13,000 compounds, about 3,200 (25%) showed an effect of 50% or more. The list shows a part of the results.

test system: P. falciparum stage V gametocytes; design: BacTiter-Glo ATP luminescence viability of purified stage V gametocytes in 384-well plates, per cent inhibition versus DMSO; settings: 48 h, 5 µM; inhibitor

| SMILES | % Inhibition [%] |
| --- | --- |
| O=C(c1ccc(-c2ccc(-c3nc4ccccc4[nH]3)s2)cc1)N1CCCCC1CN1CCC(O)C1 (stereo not shown) [TCMDC-132341] | -18.79 |
| COc1ccc2nc(C)cc(NN=Cc3cccc(Cl)c3)c2c1 [TCMDC-142077] | 106.6 |
| Cc1cc(OCCCN2CCC(NS(=O)(=O)c3cccc(Br)c3)CC2)c2ccccc2n1 [TCMDC-136279] | -49.51 |
| CC(C)N1CCC(N(Cc2ccc(-c3ccc(C(F)(F)F)cc3)cc2)C(=O)Cn2c(CCc3cccc(F)c3F)cc(=O)c3ccccc32)CC1 [TCMDC-141141] | 111.4 |
| CC(=O)Nc1cccc(NC(=O)CSc2ccc(-c3nc4ccccc4[nH]3)cn2)c1 [TCMDC-123529] | 49.75 |
| CCOc1cc(C(=O)N[C@@H](Cc2ccccc2)[C@H](O)CNCc2cc(OC)cc(OC)c2)cc(N2CCCS2(=O)=O)c1 [TCMDC-134573] | 6.074 |
| COc1ccc2c(N/N=C/c3cccc([N+](=O)[O-])c3)cc(C)nc2c1 [TCMDC-142089] | 108 |
| Nc1nc(N)c2c(ccc3nn(C4CCCC4)cc32)n1 [TCMDC-137960] | -20 |
| COc1ccc(N2CCN(CCCOc3ccc(NC(=O)c4cc(Cl)cc(Cl)c4)cc3)CC2)c(OC)c1 [TCMDC-138225] | -23.18 |
| CCCCCCc1cc(O)c2c3c(c(=O)oc2c1)CCN(C)C3 [TCMDC-124193] | 9.848 |
| CC[C@H]1CN2CC[C@H]1C[C@H]2[C@H](OC(=O)c1ccccc1)c1cc(C#N)nc2ccc(OC)cc12 [TCMDC-138208] | 28.19 |
| Cc1ccccc1C1CCN(C2CCC(NC(=O)c3cc(-c4ccc(Cl)cc4)cs3)CC2)CC1 (stereo not shown) [TCMDC-133529] | 65.99 |
| CCCCCCN1CCCN(Cc2cccc(C(=O)Nc3ccc(C(C)(C)C)cc3)c2)CC1 [TCMDC-135993] | -6.517 |
| CNCCNCc1cccc(-c2ccc(-c3nc4ccccc4[nH]3)cc2)c1 [TCMDC-132839] | 24.41 |
| COc1cc(F)c2ncc(C#N)c(CCN3CCC(NCc4ccc5c(c4)OCCO5)CC3)c2c1 [TCMDC-135367] | 11.13 |
| c1cc(CN2CCN(CCN3CCOCC3)CC2)cc(-c2csc(-c3nc4ccccc4[nH]3)c2)c1 [TCMDC-133921] | 11.49 |
